Results filed as inconclusive are left out. The source made the active and inactive calls. Calls come from the whole dose curve; as a rule, active = well fitted cell-killing curve with a large enough effect; inconclusive = small, poorly fitted or top-dose-only effect, or effect the other way; inactive = no such curve, though single readings can be large or run the other way.
Each molecule was assayed on Es-2 (assay: Confirmatory qHTS for gynecologic anti-cancer compounds from libraries of approved drugs and bioactive compounds). Settings: gynecologic cancer cell panel viability, ATPlite luminescence, 48 h; series mostly up to 57.6 µM; activity change, negative = viability loss: at the top concentration.
Summary of the method: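 Cells (1,000/well) were plated, left 16 h at 37 C/5% CO2, then given compound at 11 concentrations (1:3) from 57.5 uM to 0.977 nM for 48 h. ATPlite luminescence after 15 min at room temperature gave IC50 values.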
`C/C=C(/C)C(=O)O[C@H]1C(C)=C2[C@H]([C@@H]1OC(=O)CCCCCCC)[C@@](C)(OC(C)=O)C[C@H](OC(=O)CCC)[C@@]1(O)[C@H]2OC(=O)[C@@]1(C)O` was tested, and the Potency was 27.3 µM (active). `CCOc1ccccc1-n1c(C(C)N2CCN(C(=O)COc3ccc(Cl)cc3)CC2)nc2ccccc2c1=O` (centres undefined) was tested, and the Potency was 3.43 µM (active). In the case of `C[C@]12CC[C@H]3[C@@H](CCC4=CC(=O)CC[C@@H]43)[C@@H]1CC[C@@H]2OC(=O)CCc1ccccc1`, the “activity change, negative = viability loss” value is reported as -4.17% (inactive). In the case of `O=C(O)Cc1ccccc1`, the “activity change, negative = viability loss” value is reported as 20.5% (inactive). With `CCN1CCN(C(=O)Cc2ccc(Nc3ncc(F)c(Nc4ccc(C(=O)Nc5ccccc5Cl)cc4)n3)cc2)CC1` the “activity change, negative = viability loss” value was -8.79% (inactive). In the case of `CCC(=O)O[C@H]1CC[C@H]2[C@@H]3CCC4=CC(=O)CC[C@]4(C)[C@H]3CC[C@]12C`, the “activity change, negative = viability loss” value is reported as 5.91% (inactive). In the case of `C[C@H]1CCC/C=C/C2C[C@H](O)C[C@H]2[C@H](O)/C=C/C(=O)O1` (some centres undefined), the Potency is reported as 0.485 µM (active). In the case of `C=C(C)[C@H]1Cc2c(ccc3c2O[C@@H]2COc4cc(OC)c(OC)cc4[C@@H]2C3=O)O1`, the Potency is reported as 0.685 µM (active). In the case of `CCNC(=O)C[C@@H]1N=C(c2ccc(Cl)cc2)c2cc(OC)ccc2-n2c(C)nnc21`, the Potency is reported as 24.3 µM (active).

— PubChem BioAssay AID1345085 (National Center for Advancing Translational Sciences (NCATS), 2018)
% is set by controls: 0 for no effect and ±100 for the full control effect; potency is the fitted concentration of half-maximal effect.
Note: nearly all actives have a fitted effect of over 55% in size.
